Columns and labels:
Test in all cases: PBM binding z-score (relative to random genomic background probes); higher = stronger binding; sequences stand for … in GC…GCGATTGACAGCGTAGAATGAAGG
[1] = system: RARb homodimer (NR concentration 270 nM)
In short: (§1)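 The probes on custom Agilent 4×180K protein-binding microarrays were double-stranded, with 34-nt variable regions bearing direct-repeat seeds, single-nucleotide variants, half-site ablations and random human genomic background sequences. Incubation lasted 1 h with ligand-free nuclear receptor dimers in PBS pH 7.4, 2% milk, 0.02% Triton X-100, 1 mM DTT, 0.2 mg/mL BSA and 0.4 mg/ml salmon testes DNA. Antibodies against each partner (one per run) detected bound dimers, and fluorescence scans were regression-normalized. Binding z-scores take the random background probes as reference.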

[2] = system: RARg:RXRa (NR concentration 270 nM, RXRa partner concentration 90 nM)
In short: as §1

[3] = system: RARg homodimer (NR concentration 270 nM)
In short: as §1

[4] = system: RXRa DBDmut IVT, anti-RXR (DBD mutation: RXRa K156A/R161A, NR concentration 90 nM)
In short: as §1

[5] = system: RXRa homodimer (NR concentration 180 nM)
In short: as §1

[6] = system: THRa:RXRa (NR concentration 90 nM, RXRa partner concentration 90 nM)
In short: as §1

[7] = system: THRa homodimer (NR concentration 90 nM)
In short: as §1

[8] = system: VDR:RXRa (NR concentration 270 nM, RXRa partner concentration 90 nM)
In short: as §1

[9] = system: VDR homodimer (NR concentration 270 nM)
In short: as §1

Sequence	PBM binding z-score [1]	PBM binding z-score [2]	PBM binding z-score [3]	PBM binding z-score [4]	PBM binding z-score [5]	PBM binding z-score [6]	PBM binding z-score [7]	PBM binding z-score [8]	PBM binding z-score [9]
CCTTACGGGTCATTGACAGGTTATAGCATTTGGA	3.04	5.75	3.8	2.9	5.07	2.91	0.494	4.11	1.67
CGTCCAAGGTCAGCAAGTCAGTGAAAGCGACGTG	3.99	5.01	6	2.5	4.02	3.42	1.67	2.93	1.03
TGGATGAGGTTAAAGATCAGGGAACGTGGCGTCG	1.38	2.75	1.59	1.46	4.05	2.88	1.11	2.32	1.42
CCTGCGAGGTCAATGGTCAGCTAAAGCAGCTCGC	4.2	6.01	5.99	4.37	5.95	3.8	2.37	4.73	3.63
TCTGCTAGGTCAGCGATGGTCAGCTAATCTGCTA	2.71	2.89	3.88	0.156	1.25	2.4	-0.062	0.126	-0.739
TCTGCTAGGTCAGTTGGTCAGCTATCGAGCTGCC	2.69	2.62	3.33	0.537	0.914	1.2	0.162	0.206	-0.608
CGTCAAAGTTCAAGGTAAGGTAACAGAAAGCAGC	3.86	5.71	5.4	4.12	4.23	4.38	1.85	3.7	2.9
TCTAGTTGGTCAAAGGTCACACATTCGAAATGCG	5.15	6.77	5.76	1.62	7.57	4	2.07	5.09	2.42
CCTTATGGGTCACTCCAGGTTATAGCATCGGAGT	2.87	3.68	3.9	0.586	3.31	4.85	0.288	3.33	0.918
ATCTCTAGGTAAAAGTTCAGTGAATCCCGAGGAT	2.42	1.68	2.06	0.516	1.54	1.24	0.375	1.31	1.7
TAGCCTAGGTCATGGGCCAGTACACCACGCGAAC	2.88	4.3	4.65	0.275	3.7	2.99	1.48	2.38	0.985
ACTATTAGATGAGACGAGGGCAACCGATAGGTTG	1.3	0.879	1.09	0.518	0.632	1.42	0.659	0.421	0.77
AGAATGAGGTTATACGTAGACCAGGGAAGAAAGT	0.866	1.63	1.19	1.61	2.16	1.98	0.296	1.18	0.999
TGAATGAGGTTATAAGATCGGGGAACGTTGCAAA	0.0926	1.17	0.891	0.942	1.77	1.76	0.158	0.904	0.395
TCATATAGGTAATACAGGTGAAAGCCGGCATCTA	0.482	0.795	0.815	1.69	1.55	1.14	0.273	1.2	0.67
ATCCAAAGGTCGAAGGTGAGTATACCCACCCGAA	2.66	4.58	4.35	0.893	5.48	2.32	-0.204	3.15	0.849
AGAATGAGTTTAAGATCAGGGAAACAGAATACAT	-0.102	0.254	0.612	2.68	0.484	0.276	-0.184	0.803	2.06
GCTTGTAGATCAAGGTTAAGATAGACTAAGCTAA	0.293	0.611	0.411	0.0981	1.04	1.21	-0.344	0.0807	-0.108
